In the library only some 4% were active in any assay of this set; here they are far more common.
PAX8 inh HTS – inhibitors of PAX8 transcriptional activity in RMG-I cells; AID 652154; hit rate 1.2% among 360,000; RMG-I TPO-luciferase reporter, SteadyGlo, 24 h; inhibition, % at 12.6 µM;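 active means mean replicate inhibition at least 60% with every replicate also reaching 60%; inconclusive means only one of the two criteria is met; inactive means mean below 60% and not all replicates reaching 60%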;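 further: luciferase light reporting Pax8 driven TPO promoter activity; plate controls were median of neutral control wells for no effect and mitoxantrone controls for full effect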
Wnt bcat act – activators of Wnt/beta-catenin signaling | Wnt/beta-catenin reporter cell assay, activator, plate reader | activation, % at 9.35 µM | hit rate 1.2% among 300,000 | AID 743398; in the data active means activation above about 30%, passing the limit was not always enough; inconclusive means no clear call, values can overlap the other calls;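 further: 0% = neutral control wells and 100% = positive control wells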
EWS-Fli block – EWS/Fli transcriptional activity inhibition; hit rate 0.67% among 350,000; inhibition, % at 12.6 µM; A673 NR0B1-luciferase reporter, viability-normalised;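 active means mean inhibition of at least 50% after viability correction, with every replicate also passing that limit; inconclusive means mean reaches 50% but only one of two replicates passes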;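 further: firefly luciferase signal divided by Alamar Blue viability fluorescence both relative to DMSO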
MITF TRPM1 HTS – MITF TRPM1 promoter activation in melanoma cells. AID 588334. activation, % at 12.5 µM. hit rate 0.75% among 300,000. SK-MEL-5 TRPM1-promoter luciferase, 24 h; % of positive control, neutral wells = 0;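 active means mean activation of at least 80% with every replicate also reaching 80%; inconclusive means mean reaches 80% but some replicate falls short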;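 further: 0% = neutral control wells and 100% = parthenolide positive control wells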
esBAF inh – inhibitors of esBAF chromatin remodeling in mouse ES cells. Bmi1-luciferase knock-in reporter, 24 h; 100% = twice the neutral-well signal. reporter increase, % at 12.5 µM. hit rate 2% among 350,000; in the data active means activation above about 40%; inconclusive means no clear call, values can overlap the other calls;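 further: 0% = median of the plate's neutral control wells and 100% = double that signal; a rise in the Bmi1 reporter signal indicates esBAF inhibition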
MITF TRPM1 inh – MITF TRPM1 promoter inhibition in SK-MEL-5 cells; hit rate 0.83% among 330,000; SK-MEL-5 TRPM1 promoter luciferase, 24 h; inhibition, % at 12.5 µM;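 active means mean inhibition across replicates of 60% or more, whatever share of single replicates reaches that level; inconclusive means some that reach 60%, reason not given; inactive means mean inhibition across replicates below 60%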
Starred values were filed as active, the others as inactive; ! = not confirmed by another sample.

Screening CC1(C)C(=O)C=CC(=O)C(C)(C)C(=O)C=CC(=O)C(C)(C)C2=CC=C(O2)C(C)(C)C(=O)C=CC1=O returned PAX8 inh HTS 1, Wnt bcat act -7, EWS-Fli block 11, MITF TRPM1 HTS -90, esBAF inh -2 and MITF TRPM1 inh 92*.
Screening O=C(Nc1cccc(Cl)c1)c1ccncc1 returned Wnt bcat act 0, MITF TRPM1 HTS 2, esBAF inh 3 and MITF TRPM1 inh 0.
Screening O=C(NCc1ccco1)/C(=C/c1ccc(C(F)(F)F)cc1)c1nc2ccccc2[nH]1 returned PAX8 inh HTS -90, Wnt bcat act 34*, MITF TRPM1 HTS 14 and MITF TRPM1 inh -17.
For COCC(=O)Nc1ccc2c(c1)C(=O)N(C)[C@@H]1CC[C@H](CC(=O)NCCc3ccncc3)O[C@@H]1CO2 the results were PAX8 inh HTS 14, EWS-Fli block 10 and esBAF inh 0.
Screening CN(C)C(=O)[C@@H]1[C@@H](CO)[C@@H]2Cn3c(ccc(-c4ccccc4)c3=O)[C@H]1N2Cc1ccccn1 returned EWS-Fli block -4 and esBAF inh -3.
FC(F)Oc1ccc(C2N=C(c3ccccc3)NO2)cc1 (stereo not drawn) was read as PAX8 inh HTS -206, Wnt bcat act 34*, EWS-Fli block -80, MITF TRPM1 HTS 117* and MITF TRPM1 inh -116.
CCc1nc2oc3ccccc3c(=O)c2c(=O)n1CCOC was read as PAX8 inh HTS 9, Wnt bcat act -7, esBAF inh -11 and MITF TRPM1 inh 10.
O=C(CN(Cc1ccc(Br)cc1)S(=O)(=O)c1ccccc1)NCc1cccnc1 was read as PAX8 inh HTS -4, Wnt bcat act 0, EWS-Fli block -6, MITF TRPM1 HTS -7, esBAF inh -3 and MITF TRPM1 inh 7.
`COc1ccc(/C=N/NC(=O)c2cccc([N+](=O)[O-])c2)cc1O` gave PAX8 inh HTS 11, Wnt bcat act 19, EWS-Fli block -5, MITF TRPM1 HTS 0 and MITF TRPM1 inh -4.
For CCOC(=O)c1ccc(NC(=O)Cn2ncc(Cl)c(Cl)c2=O)cc1 the results were PAX8 inh HTS 95*, Wnt bcat act -32, EWS-Fli block 37, MITF TRPM1 HTS -103 and MITF TRPM1 inh 103*.
`C[C@@H]1CN([C@H](C)CO)S(=O)(=O)c2ccc(-c3ccccc3)cc2O[C@@H]1CN(C)C(=O)C1CCCCC1` gave EWS-Fli block 7 and esBAF inh 0.
For C[C@@H]1CN([C@H](C)CO)C(=O)c2cc(-c3ccccc3)cnc2O[C@@H]1CN(C)Cc1cccnc1 the results were EWS-Fli block -20 and esBAF inh -5.
`C[C@@H]1CN([C@H](C)CO)C(=O)c2cc(NC(=O)Nc3ccc(F)cc3)ccc2O[C@@H](C)CCCCO[C@H]1CN(C)C(=O)NC1CCCCC1` gave PAX8 inh HTS 84*, EWS-Fli block 14 and esBAF inh 2.
Screening COc1ccc(-c2cn(CC[C@@H]3CC[C@@H](NC(=O)Cc4ccccn4)[C@H](CO)O3)nn2)cc1 returned PAX8 inh HTS -28, EWS-Fli block -6 and esBAF inh 6.
`CCNC(=O)C[C@H]1CC[C@H]2[C@H](COc3ccc(NC(=O)Nc4cccc(C)c4)cc3C(=O)N2C)O1` gave PAX8 inh HTS 21, EWS-Fli block 4 and esBAF inh 7.
Cc1cc(C(F)(F)F)c(C#N)c(SCC(=O)Nc2nc3ccccc3s2)n1 was read as PAX8 inh HTS -139, EWS-Fli block 46, MITF TRPM1 HTS -23, esBAF inh -22 and MITF TRPM1 inh 25.
Screening O=C(C[C@H]1C[C@@H]2c3cc(NC(=O)Nc4ccc(C(F)(F)F)cc4)ccc3O[C@@H]2[C@@H](CO)O1)NCCc1ccccc1 returned PAX8 inh HTS 99*, EWS-Fli block 38 and esBAF inh 8.
`C[C@H](CO)N1C[C@H](C)[C@H](CN(C)Cc2ccc(Cl)c(Cl)c2)Oc2c(NC(=O)c3ccncc3)cccc2C1=O` gave PAX8 inh HTS 4, EWS-Fli block -4 and esBAF inh -6.
For C[C@@H]1CCCCO[C@@H](CN(C)Cc2ccc(C(F)(F)F)cc2)[C@H](C)CN([C@H](C)CO)C(=O)c2cc(NC(=O)CCCN(C)C)ccc2O1 the results were EWS-Fli block 12 and esBAF inh -1.
For CCOC(=O)c1cnn(-c2nc(-c3ccccc3)cs2)c1C(F)(F)F the results were MITF TRPM1 HTS 14, esBAF inh 28 and MITF TRPM1 inh -13.
CO[C@H]1CN(C)C(=O)c2ccc(NC(=O)c3ccc(F)cc3)cc2OC[C@H](C)N(C)C[C@@H]1C was read as PAX8 inh HTS -24.
COc1cc(/C=C2/CC/C(=C/c3ccc(O)c(OC)c3)C2=O)ccc1O was read as PAX8 inh HTS 71*, Wnt bcat act 2, EWS-Fli block 59*, MITF TRPM1 HTS -11 and MITF TRPM1 inh 14.
`COc1ccc(C=NNc2ccc([N+](=O)[O-])cn2)cc1` gave PAX8 inh HTS -187, Wnt bcat act 16, EWS-Fli block -50, MITF TRPM1 HTS 74, esBAF inh 52* and MITF TRPM1 inh -57.
`COc1ccccc1S(=O)(=O)N(C)C[C@H]1Oc2cc(C#CCC3CCCC3)ccc2S(=O)(=O)N([C@H](C)CO)C[C@H]1C` gave PAX8 inh HTS 84*!, Wnt bcat act -6, EWS-Fli block 8 and esBAF inh 3.
`O=C(C[C@@H]1CC[C@@H](NC(=O)Nc2cc(F)ccc2F)[C@H](CO)O1)NCc1ccc2c(c1)OCO2` gave PAX8 inh HTS -50, EWS-Fli block -3 and esBAF inh -13.
For COC1=C(N)C(=O)c2nc(C)ccc2C1=O the results were PAX8 inh HTS -5, Wnt bcat act -2, EWS-Fli block -68 and MITF TRPM1 inh 113*.
For C[C@@H]1CCCCO[C@H](CN(C)C(=O)C2CCCCC2)[C@H](C)CN([C@@H](C)CO)C(=O)c2cc(NC(=O)C3CCCCC3)ccc2O1 the results were PAX8 inh HTS -6, EWS-Fli block 4 and esBAF inh -2.
Cn1c(=N)n(CC(=O)c2ccccc2)c2ccccc21 was read as PAX8 inh HTS -77, Wnt bcat act 2, EWS-Fli block 65* and esBAF inh -59.
Screening O=C(C[C@H]1CC[C@@H]2[C@H](COC[C@@H](O)CN2S(=O)(=O)c2cccc(F)c2)O1)Nc1ccc(-c2ccccc2)cc1 returned PAX8 inh HTS 72*, EWS-Fli block -78 and esBAF inh -4.
`O=C(N[C@@H]1CC[C@@H](CCNC(=O)c2ccccc2F)O[C@H]1CO)c1ccc2c(c1)OCO2` gave PAX8 inh HTS 2, EWS-Fli block -3 and esBAF inh 3.
C[C@@H]1CCCCO[C@@H](CN(C)C(=O)c2ccccc2)[C@H](C)CN([C@@H](C)CO)C(=O)c2cc(NC(=O)c3ccncc3)ccc2O1 was read as PAX8 inh HTS -6, EWS-Fli block 8 and esBAF inh 6.
`CCN1CCN(CCNC(=O)c2ccc(/C=C3/Sc4ccccc4N(Cc4cccc(Cl)c4)C3=O)cc2)CC1` gave PAX8 inh HTS 7, Wnt bcat act 0, EWS-Fli block 46, MITF TRPM1 HTS -66 and MITF TRPM1 inh 68*.

Screening data as filed in PubChem.
